Assay [1] deals with DLD1. The assay is described as follows: cell viability (CellTiter-Glo) relative to plate median (fraction of plate median); higher = more viable cells. As to conditions: 5 µM; treatment time 24 h; reporter: 7TFP. The gist of the method:
(§1)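 Stable lentiviral TCF/Wnt firefly luciferase reporters (7TFP or TCF4/Wnt) were present in the colorectal cancer cell lines used. These cells received library compounds at a final 5 µM for 24 h, and parallel plates were read for firefly luciferase or CellTiterGlo luminescence. Each well was normalised to the plate median, and the value reported is the mean of two independent replicates.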
Background: In ATP-based viability assays light output follows the ATP content of the culture.

For a further assay, the system named is HCT116. Described as above. As to conditions: 5 µM; treatment time 24 h; reporter: TCF4/Wnt. In a few lines:
as §1

In assay [2] the test system is SW480. The description is as above. The following applies: 5 µM; treatment time 24 h; reporter: 7TFP. In a few lines:
as §1

The test system of assay [3] is DLD1. Description: TCF/Wnt firefly luciferase reporter signal relative to plate median (fraction of plate median); higher = higher Wnt reporter signal. The following applies: 5 µM; treatment time 24 h; reporter: 7TFP. In a few lines: as §1
(In general: A reporter such as luciferase makes a cellular process visible.)

Assay [4] relates to SW480. The description is as above. As to conditions: 5 µM; treatment time 24 h; reporter: 7TFP. In a few lines:
as §1

± gives the standard deviation of the averaged measurements.

As to `O=C1CN(/N=C/c2ccc([N+](=O)[O-])o2)C(=O)N1`, the results for the cell viability with DLD1 [1], in the assay with HCT116 and in the assay on SW480 [2] were 1.03 ± 0.11, 1.02 ± 0.037 and 0.949, respectively. The “TCF/Wnt firefly luciferase reporter signal” value is 0.954 ± 0.043 in the assay with DLD1 [3] and 0.995 ± 0.12 with SW480 [4].
On the same counts, the results for `Cc1cccc(CN2CCN(C(c3ccccc3)c3ccc(Cl)cc3)CC2)c1` (stereo not given) are 1.06 ± 0.028, 1.05 ± 0.028, 0.987 ± 0.0099, 1.02 ± 0.038 and 0.998 ± 0.046.
In the case of `CC(=O)Oc1ccc2c(c1OC(C)=O)OCC1(O)Cc3c(cc(OC(C)=O)c(OC(C)=O)c3OC(C)=O)C21` (stereo not given), the cell viability with DLD1 [1] is 0.96 ± 0.017; in the assay on HCT116 it was 1.02 ± 0.074; in the assay on SW480 [2], 0.959 ± 0.059. Moreover, the results for the “TCF/Wnt firefly luciferase reporter signal” value with DLD1 [3] and with SW480 [4] were 0.939 ± 0.05 and 0.9105 ± 0.0064, respectively.
For `CN(C)CCc1c[nH]c2ccc(C[C@H]3COC(=O)N3)cc12` the same measures were 0.931 ± 0.059, 1.08 ± 0.078, 1.04 ± 0.014, 1.03 ± 0.021 and 0.95 ± 0.069.
In the case of `C#C[C@]1(O)CC[C@H]2[C@@H]3CCC4=CCCC[C@@H]4[C@H]3CC[C@@]21C`, the cell viability in the assay with DLD1 [1] turned out to be 1 ± 0.094; in the assay with HCT116 it was 1.04 ± 0.021; in the assay on SW480 [2], 0.97 ± 0.0085. The “TCF/Wnt firefly luciferase reporter signal” value was 1.02 ± 0.033 with DLD1 [3] and 0.905 ± 0.042 with SW480 [4].
With `O=c1c(-c2ccc(O)cc2)coc2cc(O)ccc12` [Daidzein (Biofocus)], the cell viability in the assay with DLD1 [1] worked out at 1.02 ± 0.03; in the assay on HCT116, 1.16 ± 0.11; in the assay on SW480 [2], 1.05 ± 0.057. Further, the “TCF/Wnt firefly luciferase reporter signal” value in the assay with DLD1 [3] was 1.11 ± 0.11; with SW480 [4] it was 0.976 ± 0.091.

(Values after the supplement of paper PMC6522484.)
